Screening data from PubChem.
Only some compounds are listed: those with a hit (about 8% of all), similar ones and a draw of the others.
HCMV antiviral – qHTS Assay for inhibitors of the human cytomegalovirus (HCMV) | HFF cells, HCMV-luciferase reporter, 72 h; stronger effect = lower value | activity change, negative = inhibition, % at 57.5 µM | 410,000 tested, 4.5% active; in the data active = activity change below about -60%; inconclusive = no clear call, values can overlap the other calls; inactive = above about -39%
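Two-dose cell screen: HFF monolayers treated with compounds and infected with luciferase-expressing HCMV at 1 PFU/cell, 72 h at 37C, then lysed for luciferase measurement.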
LASV entry inh – qHTS for Inhibitors of binding or entry into cells for Lassa Virus; 300,000 tested, 1.2% active; Lassa virus pseudotype entry inhibition, cell reporter; Potency, µM (titrated, usually from 37.9 µM), actives largely listed as inhibitors; AID 540256, 2011; calls by dose curve; tested in HEK293 cells; also: nearly all actives have a fitted effect of over 50% in size
SARS PLpro yeast – qHTS of Yeast-based Assay for SARS-CoV PLP; Potency, µM (doses to about 32.9 µM), most hits filed as activators; AID 485353, 2010; S. cerevisiae expressing SARS-CoV PLpro, growth rescue; 330,000 tested, 0.19% active; calls by dose curve; also: nearly all actives have a fitted effect of over 55% in size
Marburg entry inh – qHTS for inhibitors of binding or entry into cells for Marburg Virus. 300,000 tested, 1.8% active. AID 540276, 2011. Potency, µM (series often up to 37.8 µM), most hits filed as inhibitors. Marburg virus pseudotyped entry inhibition, cell reporter; calls by dose curve; tested in HEK293 cells
FMDV inh – High Throughput Screening for Foot and Mouth Disease Virus Antivirals; FMDV antiviral cell-based qHTS; Potency, µM (highest dose often 57.9 µM), usual class: inhibitors; 410,000 tested, 1.2% active; AID 1159524, 2015; calls by dose curve; tested in HEK293T cells; also: read-out not given here; nearly all actives have a fitted effect of over 45% in size
HCV inh – qHTS Assay for Inhibitors of Hepatitis C Virus (HCV) | Huh7.5.1 HCVcc-Cre infection, luciferase reporter, 44 h | Potency, µM (doses to about 41.8 µM), hits mostly inhibitors | 340,000 tested, 3.4% active; active = well fitted inhibition curve with a large enough effect; inconclusive = small, poorly fitted or top-dose-only effect, or another doubt; inactive = no such curve, though single readings can be large or run the other way
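Reporter virus HCVcc-Cre (~0.5 moi) infects cells exposed to compound; seeding density 1,000 cells/well with 4 h settling beforehand. Luminescence, 15 sec read, taken 44 h post-infection following a 15 min RT substrate incubation.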
Numbers stand for hits; i = inactive; ? = inconclusive; nt = no result given.

SMILES	HCMV antiviral	LASV entry inh	SARS PLpro yeast	Marburg entry inh	FMDV inh	HCV inh
NC(=O)c1nsc(C(=O)N(c2ccccc2)C(C(=O)NCc2ccc(F)cc2)c2ccc(O)cc2)c1N (stereo not given)	i	2.2µM	i	?	i	?
CCCS(=O)(=O)c1c(S(=O)(=O)CCC)c2cc(C(C)(C)C)ccn2c1C(=O)c1ccc(OC)c(OC)c1	i	i	nt	?	i	nt
CN(C(=O)COC(=O)Cc1c(F)cccc1Cl)c1c(N)n(Cc2ccccc2)c(=O)[nH]c1=O	i	i	i	i	i	i
Cc1ccc2nc3c(cc(C(=O)NCc4ccco4)c(=N)n3Cc3ccco3)c(=O)n2c1	-61	i	i	?	i	4.5µM
C(=N\Nc1ncnc2sc3c(c12)CCC3)/c1ccncc1	?	i	i	?	?	?
O=C(CSc1nc2ccc([N+](=O)[O-])cc2s1)NCC1CCCO1 (stereo not given)	-71	i	i	i	i	?
COc1ccc(NC(=O)C(CCCCNC(=O)OC(C)(C)C)NC(=O)OCc2ccccc2)cc1 (stereo not given)	i	2.06µM	i	i	i	i
CC(C)(C)N1C(=O)[C@H]2[C@@H](c3ccc(Br)cc3)N3C(=O)N(c4ccc(Br)cc4)C(=O)[C@@]3(Cc3ccccc3)[C@H]2C1=O	nt	nt	i	nt	i	7.9µM
Cc1cccc(OCC(=O)Nc2ccc(N3CCN(C(=O)c4ccco4)CC3)cc2)c1	-68.3	?	i	?	15.8µM	?
CCCn1c2ccccc2c2cnn(CC(=O)N(CCCOC(C)C)Cc3ccco3)c(=O)c21	i	?	nt	nt	?	nt
CC(C)c1ccc(NC(=O)c2cc(S(=O)(=O)N3CCCCC3)cn2C)cc1	i	i	nt	nt	i	nt
C[C@H](O)[C@@H]1CN2CCc3c([nH]c4ccc(-c5ccc6c(c5)OCO6)cc34)[C@@H]2C[C@@H]1N(C)C(=O)Nc1ccc(F)cc1	-102.3	nt	nt	nt	?	nt
Cc1ccc(C)c(NC(=S)NC(NC(=O)/C=C/c2ccccc2)C(Cl)(Cl)Cl)c1 (stereo not given)	?	7.3µM	i	?	i	?
COc1ccc2c(c1OC)C(=O)OC2	i	nt	i	nt	i	i
O=C(O)c1cccc(N/N=C/c2cccs2)c1	i	5.8µM	i	1.5µM	2.2µM	i
CCN1C(=O)c2ccccc2S(=O)(=O)c2ccc(C(=O)NCc3ccccc3OC)cc21	i	i	nt	i	i	nt
Cc1ccc(C)c(Cn2nnc3c(=O)[nH]c(C(=O)NCc4ccco4)nc32)c1	i	i	i	i	i	nt
Cc1ccnc(N/C=C(/NC(=O)c2ccccc2)C(=O)N/N=C\c2ccc(F)cc2)n1	i	i	nt	i	i	i
COc1ccc(-c2sc3ccc(N4CCOCC4)cc3c2C#CCCO)cc1	i	nt	i	nt	?	3.98µM
COc1ccc(CNc2nc3c(c(=O)n(C)c(=O)n3C)n2Cc2ccccc2Cl)cc1	i	?	nt	i	i	nt
COc1cccc(NC(=O)Cn2c3ccc(OC)cc3c3nc4n(c(=O)c32)CCS4)c1	i	nt	i	nt	i	i
CCN1C(C(=O)c2ccccc2)=C(OC(=O)c2ccc(OC)cc2)c2ccccc2S1(=O)=O	-68.1	i	nt	i	i	nt
CCOC(=O)C(=Cc1ccc(Br)cc1)C(=O)OCC	-100.4	?	i	?	22.4µM	?
CCCCOc1ccccc1NC(=O)c1scc2c1OCCO2	i	?	i	?	?	12.6µM
CCc1ccc(S(=O)(=O)/N=C2\C=C(Nc3cccc(C(=O)O)c3)C(=O)c3ccccc32)cc1	i	?	i	i	?	?
SMILES	HCMV antiviral	LASV entry inh	SARS PLpro yeast	Marburg entry inh	FMDV inh	HCV inh
CCCCOc1ncnc2c1[nH]c1ccccc12	i	i	i	?	?	4.47µM
COc1cccc(-c2nc(N3CC(C)CC(C)C3)c3ccccc3n2)c1O (stereo not given)	i	?	i	?	?	14µM
O=C(COc1ccccc1)Nc1nc(-c2ccc(S(=O)(=O)N3CCOCC3)cc2)cs1	i	?	i	?	14µM	?
O=S(=O)(c1cccs1)N1CCN(CCOc2ccc(Cl)cc2)CC1	-82	nt	i	nt	?	?
COc1cccc(-c2cncnc2Nc2ccc(F)cc2)c1	nt	nt	nt	nt	i	nt
COc1cc(OC)c(OC)cc1/C=N/NC(=O)c1cc(-c2cccn2C)n[nH]1	i	i	i	i	i	i
